Experimental data: PubChem BioAssay (NCI)
Several values for one entry are separate records, joined by “and”; a condition that tells them apart may be missing. Equal entries are not always repeated. This is part of a sample that, as a whole, favours compounds with a hit. Of some 79,000 tested, about 15% had one in any assay. Some compounds were tested as several samples or in several runs, with calls that do not always agree. Activity calls are given as the source filed them. Rule as the data show it: active = growth inhibition above about 70%; inactive = the rest.

Columns and labels:
[1] = NCI Yeast Anticancer Drug Screen. Data for the rad52 strain (AID 147);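 also: 0% = growth of vehicle-treated control cultures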; details: S. cerevisiae rad52 mutant growth inhibition, stronger effect = higher value
Summary of the method: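 Read-out: growth inhibition versus vehicle-treated controls. Cells were a DNA repair-deficient yeast strain treated with compounds.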

[2] = NCI Yeast Anticancer Drug Screen. Data for the wt1 strain (AID 149);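 also: 0% = growth of vehicle-treated wt1 cultures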; details: S. cerevisiae wt1 strain (SPY 50644) growth inhibition, stronger effect = higher value
Summary of the method: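 Measured: growth of wt1 yeast under compound versus vehicle treatment, reported as inhibition.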

[3] = NCI Yeast Anticancer Drug Screen. Data for the rad50EPP+ strain (AID 151);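 also: 0% = growth of vehicle-treated control cultures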; details: S. cerevisiae rad50 mutant strain, stronger effect = higher value
Summary of the method: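 Growth inhibition read against vehicle controls in rad50EPP+ yeast, a strain altered in DNA damage repair, after compound exposure.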

[4] = NCI Yeast Anticancer Drug Screen. Data for the mgt1 strain (AID 153); details: S. cerevisiae mgt1 mutant growth inhibition, stronger effect = higher value
Summary of the method: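 mgt1 yeast grown with test compound; read-out is growth inhibition versus vehicle-treated cultures.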

[5] = NCI Yeast Anticancer Drug Screen. Data for the rad50 strain (AID 155);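 also: 0% = growth of vehicle-only cultures of the same strain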; details: S. cerevisiae rad50 strain growth inhibition, stronger effect = higher value
Summary of the method: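 Growth of the mutant yeast was measured after compound exposure and referenced to vehicle-treated cultures.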

[6] = NCI Yeast Anticancer Drug Screen. Data for the mec2-1 strain (AID 157); details: S. cerevisiae mec2-1 strain, stronger effect = higher value
Summary of the method: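 Yeast mec2-1 mutant treated with compound. Readout: growth inhibition vs vehicle controls.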

[7] = NCI Yeast Anticancer Drug Screen. Data for the rad14 strain (AID 159);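 also: 0% = growth of vehicle-treated control cultures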; details: S. cerevisiae rad14 strain growth inhibition, stronger effect = higher value
Summary of the method: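 Here, inhibition of yeast growth was measured after compound exposure, using a strain with a genetic defect in DNA damage repair and vehicle-treated cultures as the reference.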

[8] = NCI Yeast Anticancer Drug Screen. Data for the sgs1 mgt1 strain (AID 161);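 also: 0% = growth of cultures given vehicle only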; details: S. cerevisiae sgs1 mgt1 strain, stronger effect = higher value
Summary of the method: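 Read-out: growth inhibition vs vehicle controls. Cells: mutant yeast strain deficient in DNA damage repair.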

[9] = NCI Yeast Anticancer Drug Screen. Data for the CLN2oe strain (AID 163);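 also: 0% = growth of vehicle-only control cultures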; details: S. cerevisiae CLN2oe strain, stronger effect = higher value
Summary of the method: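 Read-out: yeast growth inhibition, expressed relative to vehicle-only controls. The strain bears an engineered cell-cycle alteration.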

[10] = NCI Yeast Anticancer Drug Screen. Data for the cln2 rad14 strain (AID 165);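 also: 0% = growth equal to vehicle treated cultures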; details: S. cerevisiae cln2 rad14 strain, stronger effect = higher value
Summary of the method: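 cln2 rad14 yeast strain; compound exposure; growth inhibition read vs vehicle controls.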

[11] = NCI Yeast Anticancer Drug Screen. Data for the bub3 strain (AID 167); details: S. cerevisiae bub3 mutant strain, stronger effect = higher value
Summary of the method: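 Whole-cell yeast assay. The mutant strain was incubated with compounds, and growth inhibition was determined by comparison with vehicle-treated cells.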

[12] = NCI Yeast Anticancer Drug Screen. Data for the wt2 strain (AID 169);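 also: 0% = growth of vehicle-treated yeast cultures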; details: S. cerevisiae wt2 strain growth inhibition, stronger effect = higher value
Summary of the method: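 Read-out: growth inhibition versus vehicle-treated control cultures after compound exposure of the yeast strain.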

[13] = NCI Yeast Anticancer Drug Screen. Data for the mlh1 strain (AID 171);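 also: 0% = growth of vehicle-treated control cultures of the same strain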; details: S. cerevisiae mlh1 strain growth inhibition, stronger effect = higher value
Summary of the method: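 Read-out: growth inhibition versus vehicle controls. Strain: engineered yeast with a defined DNA repair or cell cycle defect, compound-treated.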

[14] = NCI Yeast Anticancer Drug Screen. Data for the sgs1 strain (AID 173);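 also: 0% = growth of vehicle-only control cultures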; details: S. cerevisiae sgs1 mutant, stronger effect = higher value
Summary of the method: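 Read-out: yeast growth inhibition relative to vehicle controls, following compound exposure of a strain with a defined DNA repair/cell cycle alteration.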

[15] = NCI Yeast Anticancer Drug Screen. Data for the mlh1 rad18 strain (AID 175); details: S. cerevisiae mlh1 rad18 strain growth inhibition, stronger effect = higher value
Summary of the method: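 Yeast w/ defined DNA-repair lesions; compound exposure; growth vs vehicle controls → % inhibition.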

[16] = NCI Yeast Anticancer Drug Screen. Data for the rad18 strain (AID 177); details: S. cerevisiae rad18 mutant growth inhibition, stronger effect = higher value
Summary of the method: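 Readout: growth inhibition vs vehicle controls. Cells: genetically altered yeast strain, DNA repair defect.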

[17] = at 5.0 µM (retest, dose inferred, filed as 0.5)
[18] = at 50.0 µM (retest, dose inferred, filed as 5.0)

Measured: growth inhibition

CCOC(=O)c1[nH]n(-c2ccccc2)c(=O)c1C=NC(=S)C(N)=S
active: [1]; at 33.0 µM 71% | [1]; at 100.0 µM 97% | [2]; at 100.0 µM 98% | [4]; at 100.0 µM 97% | [5]; at 33.0 µM 90% | [5]; at 50.0 µM 87.5% | [5]; at 100.0 µM 97% | [6]; at 33.0 µM 96% | [6]; [18] 88% | [6]; at 50.0 µM 90.7% | [6]; at 100.0 µM 97% | [7]; at 33.0 µM 95% | [7]; at 100.0 µM 97% | [8]; at 50.0 µM 91% | [9]; at 100.0 µM 97% | [10]; at 50.0 µM 90.4% | [11]; [18] 92% | [11]; at 100.0 µM 97% | [12]; at 100.0 µM 98% | [13]; at 33.0 µM 96% | [13]; at 100.0 µM 97% | [14]; at 33.0 µM 96% | [14]; at 100.0 µM 97% | [15]; [18] 92% | [15]; at 50.0 µM 86.3% | [16]; at 100.0 µM 97%
inactive: [1]; at 1.2 µM 24% | [1]; at 3.7 µM 21% | [1]; at 11.0 µM 30% | [2]; at 1.2 µM 19% | [2]; at 3.7 µM 8% | [2]; at 11.0 µM 25% | [2]; at 33.0 µM 29% | [3]; at 1.2 µM -3% | [3]; at 3.7 µM -23% | [3]; at 11.0 µM 5% | [3]; at 33.0 µM 30% | [3]; at 100.0 µM 69% | [4]; at 1.2 µM -6% | [4]; at 3.7 µM -10% | [4]; at 11.0 µM -16% | [4]; at 33.0 µM 34% | [5]; at 1.2 µM 8% | [5]; at 3.7 µM 29% | [5]; [17] -36% | [5]; at 11.0 µM 31% | [5]; [18] 19% | [6]; at 1.2 µM 5% | [6]; at 3.7 µM 5% | [6]; [17] -22% | [6]; at 11.0 µM -12% | [7]; at 1.2 µM -15% | [7]; at 3.7 µM -15% | [7]; at 11.0 µM -11% | [8]; [17] -4% | [8]; [18] 13% | [9]; at 1.2 µM -8% | [9]; at 3.7 µM -7% | [9]; at 11.0 µM 2% | [9]; at 33.0 µM 35% | [10]; [17] -4% | [10]; [18] 12% | [11]; at 1.2 µM -8% | [11]; at 3.7 µM -4% | [11]; [17] -27% | [11]; at 11.0 µM -8% | [11]; at 33.0 µM 8% | [11]; at 50.0 µM 60.2% | [12]; at 1.2 µM -2% | [12]; at 3.7 µM 0% | [12]; at 11.0 µM 7% | [12]; at 33.0 µM 46% | [13]; at 1.2 µM 22% | [13]; at 3.7 µM 16% | [13]; at 11.0 µM 43% | [14]; at 1.2 µM 21% | [14]; at 3.7 µM 27% | [14]; at 11.0 µM 41% | [15]; [17] -3% | [16]; at 1.2 µM 0% | [16]; at 3.7 µM -4% | [16]; at 11.0 µM 2% | [16]; at 33.0 µM 67%

O=C(O)c1ccc(N2C(=O)C=CC2=O)cc1
30% (inactive) and 72.7% (active): [5]; at 50.0 µM
active: [1]; at 100.0 µM 74% | [5]; at 100.0 µM 80% | [16]; at 100.0 µM 72%
inactive: [1]; at 1.2 µM 1% | [1]; at 3.7 µM 7% | [1]; at 11.0 µM 8% | [1]; at 33.0 µM 27% | [2]; at 1.2 µM -3% | [2]; at 3.7 µM -2% | [2]; at 11.0 µM 1% | [2]; at 33.0 µM 10% | [2]; at 100.0 µM 53% | [3]; at 1.2 µM 2% | [3]; at 3.7 µM 5% | [3]; at 11.0 µM 8% | [3]; at 33.0 µM 22% | [3]; at 100.0 µM 40% | [4]; at 1.2 µM 1% | [4]; at 3.7 µM 1% | [4]; at 11.0 µM 3% | [4]; at 33.0 µM 18% | [4]; at 100.0 µM 62% | [5]; at 1.2 µM 3% | [5]; at 3.7 µM 11% | [5]; [17] -8% and 7% | [5]; at 11.0 µM 14% | [5]; at 33.0 µM 33% | [5]; [18] 44% and 25% | [6]; at 1.2 µM -7% | [6]; at 3.7 µM -4% | [6]; [17] 5% and 7% | [6]; at 11.0 µM 0% | [6]; at 33.0 µM 21% | [6]; [18] 15% and 24% | [6]; at 50.0 µM 17.6% and 32.5% | [6]; at 100.0 µM 56% | [7]; at 1.2 µM -3% | [7]; at 3.7 µM -6% | [7]; at 11.0 µM 3% | [7]; at 33.0 µM 12% | [7]; at 100.0 µM 38% | [8]; [17] 9% and 8% | [8]; [18] 56% and 22% | [8]; at 50.0 µM 11.9% and 59.4% | [9]; at 1.2 µM 1% | [9]; at 3.7 µM 4% | [9]; at 11.0 µM 6% | [9]; at 33.0 µM 18% | [9]; at 100.0 µM 39% | [10]; [17] -35% and 5% | [10]; [18] -2% and 6% | [10]; at 50.0 µM 43.3% and 26.8% | [11]; at 1.2 µM -7% | [11]; at 3.7 µM -23% | [11]; [17] -13% and -1% | [11]; at 11.0 µM -3% | [11]; at 33.0 µM 4% | [11]; [18] 10% and -10% | [11]; at 50.0 µM -2.9% and -0.2% | [11]; at 100.0 µM 39% | [12]; at 1.2 µM -2% | [12]; at 3.7 µM -1% | [12]; at 11.0 µM 5% | [12]; at 33.0 µM 22% | [12]; at 100.0 µM 68% | [13]; at 1.2 µM -2% | [13]; at 3.7 µM 5% | [13]; at 11.0 µM 10% | [13]; at 33.0 µM 25% | [13]; at 100.0 µM 61% | [14]; at 1.2 µM 0% | [14]; at 3.7 µM 4% | [14]; at 11.0 µM 14% | [14]; at 33.0 µM 31% | [14]; at 100.0 µM 67% | [15]; [17] -6% and 4% | [15]; [18] 41% and 20% | [15]; at 50.0 µM 20.1% and 27.3% | [16]; at 1.2 µM 1% | [16]; at 3.7 µM 3% | [16]; at 11.0 µM 4% | [16]; at 33.0 µM 22%
